Values joined by “and” are separate entries in the source; they are usually repeats but may differ in a detail not shown here. Equal entries are not always repeated. Among all 350,000 compounds or so, about 31,000 (8.9%) were called active. Not shown: some 15% with an inconclusive outcome. Calls follow the shape of the dose curve; as a rule, active = well fitted inhibition curve with a large enough effect; inconclusive = small, poorly fitted or top-dose-only effect; inactive = no such curve, though single readings can be large or run the other way. What follows is part of a selection rich in actives, with near analogues and random picks from the rest. Where a call stands in place of a potency, no number is given. Some compounds were tested as several samples or in several runs, with calls that do not always agree.
Potency is read from the fitted curve at half-maximal effect.

Chain of Histone-lysine N-methyltransferase EHMT2 (Homo sapiens) (Q96KQ7 913-1193 limits assumed): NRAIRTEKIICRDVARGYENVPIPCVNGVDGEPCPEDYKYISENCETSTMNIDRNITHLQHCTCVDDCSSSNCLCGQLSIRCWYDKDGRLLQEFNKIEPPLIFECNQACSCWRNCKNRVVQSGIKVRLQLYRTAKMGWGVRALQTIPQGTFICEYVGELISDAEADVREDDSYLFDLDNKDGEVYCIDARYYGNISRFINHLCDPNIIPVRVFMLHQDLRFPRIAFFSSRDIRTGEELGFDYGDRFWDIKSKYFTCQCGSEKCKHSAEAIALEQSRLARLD

The assay deals with Histone-lysine N-methyltransferase EHMT2 (Homo sapiens) (UniProt Q96KQ7). Kind of assay: qHTS Assay for Inhibitors of Histone Lysine Methyltransferase G9a. Also: nearly all actives have a fitted effect of over 75% in size. Particulars: G9a H3K9 monomethylation, AlphaScreen, 2 h; series mostly up to 59 µM. The essentials:
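Methyltransferase reactions run at room temperature for 2 h (20 nM enzyme, 500 nM biotin-H3K9 peptide, 20 uM SAM) after a 15 min compound preincubation; product detected by AlphaScreen beads and anti-H3K9me1 antibody.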
With `O=C1C=C(c2ccc(Cl)cc2)C(=O)N1Nc1ccccc1`, the Potency was 7.94 µM (active).

Turning to `O=C(NCc1ccc(F)cc1)c1ccc2nc(N3CCCCC3)sc2c1`, the Potency entry was “inactive”.

As for `Cc1sc2ncnc(N3CCC(C(=O)NNC(=O)c4ccc(F)cc4)CC3)c2c1C`, the Potency result was “inactive”.

As for `CSc1ccc(NC(=O)Cn2nnnc2-c2ccccc2F)cc1`, the Potency entry is “inactive”.

Turning to `Fc1cccc(Cl)c1CSc1ccc(-c2ccco2)nn1`, the Potency is 31.6 µM (active).

Consider `CCCCn1c(N)c(N(CC(C)C)C(=O)c2cnc(C)cn2)c(=O)[nH]c1=O`, for which the Potency result is “inactive”.

For the compound `O=C(COC(=O)c1ccc(F)cc1F)Nc1ncccn1`, the Potency was 35.5 µM (active).

Regarding `COc1cc(/C=C2\C(=N)N3N=C(CC(=O)N4CCOCC4)SC3=NC2=O)cc(OC)c1OC`, the Potency entry was “inactive”.

As for `COc1ccccc1C(=O)NCCC(=O)NCC(c1ccco1)N1CCCCC1` (stereo unspecified), the activity, negative = inhibition was -3.11% [at 102 µM] (inactive).

As for `O=C1c2ccccc2C(=O)C1c1ccccc1`, the Potency result is “inactive and 35.5 µM (active)”.

As to `CCOc1ccccc1NS(=O)(=O)c1cc2c3c(c1)C(C)C(=O)N3CCC2` (stereo unspecified), the Potency entry is “inactive”.

As for `COC(=O)c1ccc(NCC(=O)N2CCCCCC2)cc1`, the Potency entry was “inactive”.

With `COc1cc(OC)c(-n2cc(-c3ccc(Cl)cc3)[nH]c2=O)cc1Cl`, the Potency is 31.6 µM (active).

Take `Cn1c(=O)oc2cc(S(=O)(=O)CCC(=O)NCCc3ccc(Cl)cc3)ccc21`: the Potency result is “inactive”.

Regarding `Cc1ccc(NC(=S)N2CCN(c3ncccn3)CC2)cc1C`, the Potency result was “inactive”.

As for `Cc1c(NS(=O)(=O)c2ccc(Cl)cc2)c(=O)n(-c2ccccc2)n1C`, the Potency result was “inactive”.

On to `CCOc1cc2[nH]c(=S)n(Cc3ccc(C(=O)N4CCN(C)CC4)cc3)c(=O)c2cc1OCC`, for which the Potency entry was “inactive”.

Consider `COc1cccc(C(=O)N2CCC(n3nccc3NC(=O)C3CCOC3)CC2)c1` (stereo unspecified), for which the activity, negative = inhibition is -5.15% [at 0.501 µM] (inactive).

On to `O=C(O)c1ccccc1-c1ccccc1C(=O)Nc1ccccc1Br`, for which the Potency result is “inactive”.

In the case of `Cc1ccc2nc(SCC(=O)N3CC(C)OC(C)C3)nc(=O)n2c1` (stereo unspecified), the activity, negative = inhibition is -2.71% [at 102 µM] (inactive).

Take `CCCCc1ccc(NC(=S)NCCCN2CCOCC2)cc1`: the activity, negative = inhibition was 31.4% [at 12.7 µM] (inactive).

`CC1(C)Cc2c(sc(NC(=O)C(=O)NCC3CCCO3)c2C(=O)O)CO1` (stereo unspecified): the Potency entry was “inactive”.

As for `COc1cc2cc(CN(CCN3CCCC3)C(=O)Nc3ccccc3Cl)c(=O)[nH]c2cc1OC`, the Potency was 50.1 µM (active).

In the case of `Cc1cc(F)ccc1NC(=O)C(C)n1c2ccccc2c2nc(=O)cc(C)n21` (stereo unspecified), the Potency entry was “inactive”.

For the compound `Cc1ccc2nc(COc3ccc(NC(=O)COc4ccccc4F)cc3)cc(=O)n2c1`, the Potency entry was “inactive”.

Turning to `CCOC(=O)c1c(NC(=S)NC(=O)/C=C/c2cccs2)sc(C)c1C`, the Potency result is “inactive”.

For the compound `Cc1cc(OC(C)C(=O)Nc2sc3c(c2C(N)=O)CCCC3)ccc1Cl` (stereo unspecified), the Potency result is “inactive”.

Take `O=C1NC(c2ccccc2)Oc2ccccc21` (stereo unspecified): the Potency entry is “inactive”.

Consider `Oc1cc2c(cc1O)CN(C(=S)NCCc1ccc(Cl)cc1)CCC2`, for which the Potency is 3.55 µM (active) and 2 µM (active) and 4.74 µM (active).

As for `COC(=O)c1ccc(COc2ccc(/C=C/C(=O)c3ccc(OC)c(CSCC(=O)O)c3)cc2OC)cc1`, the Potency was 39.8 µM (active).

`COc1ccccc1-c1ccnc2[nH]n(-c3ccccc3)c(=O)c12`: the Potency entry was “inactive”.

`O=C1/C(=C\c2ccsc2)NC(=S)N1c1ccccc1`: the Potency was 50.1 µM (active).

With `CCC1(c2ccccc2)NC(=O)N(CC(=O)Nc2ccccc2C(=O)NC2CCCC2)C1=O` (stereo unspecified), the activity, negative = inhibition was 20.5% [at 0.501 µM] (inactive).

As for `O=C(O)COc1nsnc1N1CCOCC1`, the Potency entry is “inactive”.

With `CCOC(=O)c1cccc(NS(=O)(=O)c2cc(-c3cnc(C)o3)ccc2OC)c1`, the Potency result is “inactive”.

As to `COc1cc2[nH]c(=S)n(Cc3ccc(F)cc3)c(=O)c2cc1OC`, the Potency result is “inactive”.

For the compound `O=C(COC(=O)c1ccccn1)NNC(=O)c1ccc([N+](=O)[O-])cc1`, the Potency entry is “inactive”.

As to `O=C(CP(=O)(c1ccccc1)c1ccccc1)N1CCOCC1`, the Potency entry was “inactive”.

As to `O=C(CSc1cn(CC(=O)N2CCOCC2)c2ccccc12)Nc1ccccc1`, the Potency result was “inactive”.

Turning to `O=C(COc1ccc(Cl)cc1)Nc1ccc(-c2nc3cc(Cl)ccc3o2)c(O)c1`, the Potency result is “inactive”.

In the case of `COCCCNC(=O)c1ccc(NC(=O)c2nsc3ccccc23)cc1`, the Potency result was “inactive”.

As for `Cc1cc(C)c(/C=C2\C(=O)Nc3ccccc32)[nH]1`, the Potency is 4.47 µM (active) and 16.8 µM (active); the activity, negative = inhibition is -50.4% [at 12.7 µM] (inactive).

In the case of `Cc1ccc2nc(SCC(=O)Nc3cccc4ccccc34)nc(=O)n2c1`, the activity, negative = inhibition is -26.2% [at 102 µM] (inactive).

In the case of `CCOC(=O)Cc1csc(NC(=O)CSc2nnc(-c3cccnc3)n2Cc2ccco2)n1`, the Potency entry is “inactive”.

Regarding `CC/C(O)=N\S(=O)(=O)c1ccc(N=NN(C)C)cc1`, the Potency result is “inactive”.

As to `O=C(CSc1ccc(-c2ccc(-n3cccn3)cc2)nn1)Nc1ccc([N+](=O)[O-])cc1`, the Potency is 15.8 µM (active).

For the compound `COc1ccc2ncc3c(-c4ccc(C)c(C)c4)nn(CC(=O)NC4CCCC4)c3c2c1`, the Potency entry was “inactive”.

In the case of `CCOC(=O)N1CCN(CC(=O)Nc2cc(C)nn2-c2nc3ccccc3s2)CC1`, the Potency entry was “inactive”.

Regarding `COc1cc(CCC(=O)N2CCN(c3ccccc3Cl)CC2)cc(OC)c1OC`, the activity, negative = inhibition is -9.07% [at 102 µM] (inactive).

For `Cc1ccccc1-c1n[nH]c(=S)n1/N=C/c1ccc(-c2ccccc2Br)o1`, the Potency was 12.6 µM (active).

For the compound `O=C(NCc1ccncc1)C1CCCN(S(=O)(=O)c2ccc(Br)cc2)C1` (stereo unspecified), the Potency result is “inactive”.

Take `Clc1nc(NC2CCCC2)nc(N2CCOCC2)n1`: the Potency entry was “inactive”.

Turning to `CCOC(=O)Cc1ccc(NC(=O)Nc2c[nH]c(=O)[nH]c2=O)cc1`, the Potency result is “inactive”.

With `CCC(C)C(N=C1NS(=O)(=O)c2ccccc21)C(=O)N1CCC(C)CC1` (stereo unspecified), the activity, negative = inhibition was -37.1% [at 102 µM] (inactive).

Consider `COc1ccc(OCCn2cc(C(=O)C3CCCCC3)c3ccccc32)cc1`, for which the Potency result is “inactive”.

For `COc1ccc(Cl)cc1NC(=O)CCn1c(=O)c2cccn2c2ccccc21`, the Potency entry was “inactive”.

Turning to `Cc1cc(C)cc(NC(=O)CSc2nc3nccnc3c(=O)n2CCc2c[nH]c3ccccc23)c1`, the Potency entry was “inactive”.

Take `NS(=O)(=O)c1cc(C(=O)OCC(=O)NNC(=O)c2ccccc2)ccc1Cl`: the Potency entry is “inactive”.

On to `O=C(O)C#Cc1cccc2ccccc12`, for which the Potency result is “inactive”.

`C=CCN1C(=O)C(O)(CC(=O)c2ccc(Cl)cc2)c2ccccc21` (stereo unspecified): the Potency is 44.7 µM (active).

In the case of `CCCn1nc(C(=O)NNC(=O)CCOc2ccccc2OCC)c2ccccc2c1=O`, the Potency entry was “inactive”.

As for `CCOC(=O)c1cc(NC(=O)c2ccc(F)cc2)c(=O)n2c1oc1ccccc12`, the Potency result was “inactive”.

`COC(=O)c1ccc(NC(=O)c2cnn(-c3ccc(Cl)cc3)c2C2CCN(C(=O)OC(C)(C)C)CC2)cc1`: the Potency entry is “inactive”.

Consider `CCC(=O)N1CCc2cc(CNC(=O)Nc3ccccc3Cl)ccc21`, for which the Potency result is “inactive”.

With `Cc1ccc(F)cc1NC(=O)c1ccc2c(c1)OCO2`, the activity, negative = inhibition is -5.61% [at 12.7 µM] (inactive).

Regarding `COCC1CCN(C(=O)CCc2nnc(C3(c4ccc(Cl)cc4)CCC3)o2)C1` (stereo unspecified), the activity, negative = inhibition was 11% [at 102 µM] (inactive).

Regarding `CS(=O)(=O)Nc1cccc(C2=NN(C(=O)c3cccc(F)c3)C(c3cccs3)C2)c1` (stereo unspecified), the Potency entry was “inactive”.

Take `CCOC(=O)N1CCN(C(=O)c2ccc3c(=O)n(CCc4ccc(OC)c(OC)c4)c(=O)[nH]c3c2)CC1`: the Potency result was “inactive”.

In the case of `CN(CCNC(=O)c1cc2c(-c3ccccc3F)nn(C)c2s1)C1CCCCC1`, the activity, negative = inhibition is -14.4% [at 102 µM] (inactive).

For `O=C(Nc1ccccc1)c1cc2ccccc2[nH]1`, the Potency result is “inactive”.

For the compound `Cc1cnc(NC(=O)c2ccc(Cl)nc2)s1`, the Potency result was “inactive”.

As for `CCCNC(=S)N1CCC(NC(=O)c2ccc(OC)cc2)CC1`, the Potency result was “inactive”.

As to `O=S(=O)(NC1CC1)c1ccc(Cl)cc1`, the Potency result was “inactive”.

In the case of `CCc1cc2c(-c3ccccc3)cc(=O)oc2c2c1OCN(Cc1ccc(C)cc1)C2`, the Potency entry was “inactive”.

For the compound `N=C1/C(=C/c2cccn2-c2cccc([N+](=O)[O-])c2)C(=O)N=C2SC=CN12`, the Potency result is “inactive”.

On to `Nc1ccc(OCC(O)C[n+]2ccc(CCS(=O)(=O)[O-])cc2)cc1` (stereo unspecified), for which the Potency is 39.8 µM (active).

On to `CCOC(=O)c1c(C)[nH]c(C)c1S(=O)(=O)N(C)CC(=O)N1CCN(c2ccccc2)CC1`, for which the Potency entry is “inactive”.

Consider `O=C1C(Cc2ccc(O)cc2)NC(=S)N1Cc1ccccc1` (stereo unspecified), for which the activity, negative = inhibition was 4.15% [at 102 µM] (inactive).

Turning to `COc1ccc(S(=O)(=O)n2cnc3ccccc32)c(C)c1`, the Potency entry was “inactive”.

For `CCN(CC)S(=O)(=O)c1cccc(-c2n[nH]c(=S)n2/N=C/c2ccc(C(=O)OC)cc2)c1`, the Potency is 1.41 µM (active).

As to `CC(NC(=O)c1cccc(S(=O)(=O)N2CCc3ccccc3C2)c1)c1ccco1` (stereo unspecified), the Potency entry is “inactive”.

Take `COc1ccc(CCNC(=O)c2nn(C)c3c2CSc2ccccc2-3)cc1OC`: the Potency entry was “inactive”.

With `COc1ccc(SCc2cc(=O)c3ccc(C)c(C)c3[nH]2)cc1`, the Potency result was “inactive”.

As for `Cc1nn(Cc2ccccc2)c(C)c1C(=O)NCCN1C(=O)S/C(=C\c2ccc(F)cc2)C1=O`, the Potency entry was “inactive”.

Turning to `O=C(O)CCC(=O)NCc1ccc2[nH]c3c(c2c1)CCCC3`, the Potency is 50.1 µM (active).

For the compound `CCN(CC)CCCNC(=O)c1cc2c(=O)[nH]c3ccc(C)cc3c2s1`, the Potency entry is “inactive”.

Turning to `Cc1ccc(Nc2ccc3cc(S(=O)(=O)N4CCCCC4)ccc3n2)cc1F`, the Potency result is “inactive”.

Regarding `CCCCC12CN3CC(C)(CN(C1)C3c1ccc(O)c(OC)c1)C2=O` (stereo unspecified), the Potency entry is “inactive”.

Consider `COc1ccccc1NC(=O)C(=O)c1cc(C)n(-c2ccccc2F)c1C`, for which the Potency result was “inactive”.

Turning to `COc1ccc(OCc2ccc(-c3nc4ccccc4c(=O)n3N)o2)cc1`, the activity, negative = inhibition is 14.4% [at 2.33 µM] (inactive).

Regarding `O=C(Cc1ccc(Cl)cc1)NC(=S)Nc1ccccc1O`, the Potency entry was “inactive”.

Regarding `COc1ccc(C(CCN(Cc2ccc(OC)c(OC)c2)C(=O)CCl)c2ccccc2)cc1` (stereo unspecified), the Potency was 50.1 µM (active).

For `CCN1CCN(CCNC(=O)c2ccc(/C=C3/Sc4ccccc4N(Cc4cccc(C)c4)C3=O)cc2)CC1`, the Potency is 44.7 µM (active).

For the compound `CCN(C(=O)CSc1nnc(-c2ccc(OC(F)F)cc2)n1N)C1CCS(=O)(=O)C1` (stereo unspecified), the Potency result is “inactive”.

As to `CCn1cc(C(=O)OCC(=O)Nc2cccc(C)c2)c(=O)c2ccc(C)nc21`, the Potency result is “inactive”.

The record behind these values is PubChem BioAssay AID504332 (National Center for Advancing Translational Sciences (NCATS), 2011).
